Test systems include HCT-15 colon; HT29 colon; SNB-75 CNS; SNB-19 CNS; U251 CNS; PC-3 prostate; SK-MEL-5 melanoma; UACC-62 melanoma; LOX IMVI melanoma; SK-MEL-28 melanoma; SK-MEL-2 melanoma; EKVX NSCLC; SN12C renal; UO-31 renal; TK-10 renal; ACHN renal; CAKI-1 renal; A498 renal; CCRF-CEM leukemia; MOLT-4 leukemia.
Common to all, as to assay: NCI-60 one-dose screen, 48 h (100 = growth as untreated, 0 = no growth, -100 = all killed)
Common to all, as to conditions: 10 µM

The panel holds about 83,000 compounds, 20% with a hit somewhere; the sample as a whole holds those more often.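 Cells were grown in 96-well plates and exposed to the test compound at a single concentration for 48 hours; results are reported as percent growth, with values below 10 considered active.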 A number with no mark means an inactive call. Calls of active or inactive are those of the source.

Consider `COc1cnc2c(c1)C(=O)c1c-2n(CCCNC(C)C)c(=O)c2cc(OC)c(OC)cc12`, for which the growth with HCT-15 colon is 34.6%; with HT29 colon, 10.5%; in the experiment with SNB-75 CNS, 70.7%; with SNB-19 CNS, 25.2%; in the experiment on U251 CNS, 30.4%; in the experiment on PC-3 prostate, 48.7%. The growth is 47.7% in the experiment on SK-MEL-5 melanoma; 18.7% in the experiment with UACC-62 melanoma; -88.2% (active) with LOX IMVI melanoma; 94% in the experiment with SK-MEL-28 melanoma; 107% in the experiment with SK-MEL-2 melanoma; 92.6% with EKVX NSCLC. The growth in the experiment with SN12C renal is 25%; with UO-31 renal, 29.5%; in the experiment with TK-10 renal, 87.6%; in the experiment on ACHN renal, 3.23% (active); with CAKI-1 renal, 15.2%; with A498 renal it was 105%. Further, the growth is 16.2% in the experiment on CCRF-CEM leukemia and 16.5% in the experiment on MOLT-4 leukemia.

With `Nc1cc(-c2cccc(C(=O)NCc3ccc4c(c3)OCO4)c2)ccn1`, the growth in the experiment on HCT-15 colon was 95.8%; with HT29 colon, 111%; in the experiment with SNB-75 CNS, 86%; with SNB-19 CNS, 95.2%; with U251 CNS, 92.2%; with PC-3 prostate, 103%. Besides, the growth in the experiment on SK-MEL-5 melanoma is 91.7%; with UACC-62 melanoma, 93.4%; with LOX IMVI melanoma, 89.5%; in the experiment with SK-MEL-28 melanoma it was 103%; with SK-MEL-2 melanoma, 105%; in the experiment with EKVX NSCLC, 76.8%. The growth in the experiment on SN12C renal was 104%; with UO-31 renal, 71.9%; in the experiment with TK-10 renal, 103%; with ACHN renal, 97%; in the experiment on CAKI-1 renal it was 92.3%; in the experiment with A498 renal it was 106%. The growth in the experiment on CCRF-CEM leukemia is 98.9%; in the experiment with MOLT-4 leukemia, 91.1%.

As for `COc1ccc(N2N=C(c3ccc4c(c3)OCCO4)CC2c2cccc(NC(=O)CCCNS(=O)(=O)c3ccc(F)cc3)c2)cc1` (stereo not given), the growth with HCT-15 colon was 67.5%; with HT29 colon it was 84.4%; in the experiment with SNB-75 CNS, 42.4%; in the experiment with SNB-19 CNS, 69.3%; in the experiment on U251 CNS, 75.4%; in the experiment with PC-3 prostate, 52%. The growth in the experiment on SK-MEL-5 melanoma was 64.2%; in the experiment with UACC-62 melanoma it was 61.8%; with LOX IMVI melanoma, 72.5%; in the experiment with SK-MEL-28 melanoma it was 81.5%; in the experiment with SK-MEL-2 melanoma, 88.4%; in the experiment on EKVX NSCLC, 57.9%. Moreover, the growth was 74.8% with SN12C renal; 58.8% in the experiment on UO-31 renal; 78.2% with TK-10 renal; 70.7% in the experiment on ACHN renal; 53.9% in the experiment with CAKI-1 renal; 86.5% in the experiment with A498 renal. Further, the growth in the experiment on CCRF-CEM leukemia was 67.7%; in the experiment on MOLT-4 leukemia, 34%.

With `CC1CC(c2ccc(N(C)C)cc2)=NN1c1nc(O)c(C2=c3cc(Br)ccc3=NC2=O)s1` (stereo not given), the growth was 50.5% in the experiment with HCT-15 colon; 83.5% in the experiment with HT29 colon; 89.9% in the experiment with SNB-75 CNS; 94.7% in the experiment with SNB-19 CNS; 69.9% in the experiment on U251 CNS; 53.2% in the experiment with PC-3 prostate. In addition, the growth is 73.5% with SK-MEL-5 melanoma; 98.5% in the experiment on UACC-62 melanoma; -46.1% (active) in the experiment on LOX IMVI melanoma; 110% in the experiment with SK-MEL-28 melanoma; 98.9% with SK-MEL-2 melanoma; 61.9% in the experiment on EKVX NSCLC. Besides, the growth is 106% in the experiment with SN12C renal; 78.3% with UO-31 renal; 94.4% with TK-10 renal; 92.2% with ACHN renal; 101% in the experiment on CAKI-1 renal; 103% with A498 renal. For the same molecule, the growth is 29.8% in the experiment with CCRF-CEM leukemia and 70.5% in the experiment on MOLT-4 leukemia.

Regarding `COc1ccc(/C(C)=N/N=C2C(=O)N(C)c3ccc(Br)cc32)cc1S(N)(=O)=O`, the growth is 75.1% in the experiment with HCT-15 colon; 101% in the experiment on HT29 colon; 6.59% (active) in the experiment on SNB-75 CNS; 34.7% with SNB-19 CNS; 51.7% in the experiment with U251 CNS; 73.7% in the experiment on PC-3 prostate. Also, the growth was 88.2% with SK-MEL-5 melanoma; 73.8% with UACC-62 melanoma; 74.6% with LOX IMVI melanoma; 90.3% in the experiment on SK-MEL-28 melanoma; 81.7% in the experiment with SK-MEL-2 melanoma; 56.7% in the experiment on EKVX NSCLC. Moreover, the growth is 68.7% in the experiment with SN12C renal; 65.1% in the experiment with UO-31 renal; 105% with TK-10 renal; 69.3% with ACHN renal; 41% in the experiment with CAKI-1 renal; 99.6% with A498 renal. Moreover, the growth with CCRF-CEM leukemia is 89.1%; in the experiment on MOLT-4 leukemia, 84.6%.

Turning to `O=c1c2ccccc2nc(COc2ccccc2)n1/N=C/c1ccc(N2CCCC2)cc1`, the growth with HCT-15 colon is 82.8%; in the experiment on HT29 colon it was 79.9%; in the experiment with SNB-75 CNS, 108%; in the experiment on SNB-19 CNS it was 89.5%; in the experiment with U251 CNS it was 105%; in the experiment with PC-3 prostate, 80.3%. For the same molecule, the growth was 62.4% with SK-MEL-5 melanoma; 61.6% in the experiment on UACC-62 melanoma; 86.6% in the experiment on LOX IMVI melanoma; 100% with SK-MEL-28 melanoma; 104% in the experiment on SK-MEL-2 melanoma; 88% in the experiment on EKVX NSCLC. Also, the growth with SN12C renal was 88.7%; in the experiment with UO-31 renal, 69.8%; in the experiment on TK-10 renal, 99.5%; in the experiment with ACHN renal, 92.3%; with CAKI-1 renal, 91.5%; in the experiment with A498 renal, 109%. Further, the growth in the experiment with CCRF-CEM leukemia was 78.2%; in the experiment with MOLT-4 leukemia it was 78.1%.

Regarding `O=C(Nc1cccc(C(F)(F)F)c1)c1cncc(C#Cc2cnc3cccnn23)c1`, the growth with HCT-15 colon was 37.7%; in the experiment on HT29 colon, 49.4%; with SNB-75 CNS, 122%; in the experiment on SNB-19 CNS it was 82.7%; in the experiment with U251 CNS, 67.6%; in the experiment on PC-3 prostate, 35.3%. Further, the growth was 25.6% in the experiment on SK-MEL-5 melanoma; 35.4% with UACC-62 melanoma; 22.1% in the experiment on LOX IMVI melanoma; 63.2% with SK-MEL-28 melanoma; 61.1% in the experiment on SK-MEL-2 melanoma; 54.7% in the experiment on EKVX NSCLC. In addition, the growth in the experiment with SN12C renal is 35.5%; in the experiment on UO-31 renal, 30.4%; in the experiment on TK-10 renal it was 97.8%; with ACHN renal it was 55.2%; in the experiment with CAKI-1 renal, 71.8%; in the experiment on A498 renal, 171%. Besides, the growth in the experiment on CCRF-CEM leukemia is 16.5%; in the experiment with MOLT-4 leukemia it was 24.3%.

The values above are taken from PubChem BioAssay (NCI).
